Out of some 100,000 compounds screened, about 770 (0.77%) were called active. Many of the other results were omitted from the sample, so actives are more common in it than they were. A number with no mark means an inactive call. Rule as the data show it: active = inhibition above about 50%; inactive = the rest.

For this assay, the target named is Gag-Pol polyprotein (Human immunodeficiency virus type 1 group M subtype B (isolate HXB2)) (UniProt P04585). Nature of the assay: RNase H inhibition, HIV 1 Gag Pol polyprotein, FRET biochemical assay, screening (AID 372). As to conditions: HIV-1 RT RNase H, FRET RNA/DNA substrate fluorescence; at 10 µM; stronger effect = higher value.
`CCc1ccc(N2C(=O)NC(=O)/C(=C\c3ccc(I)o3)C2=O)cc1`: the inhibition (in general, the share of the control response that was lost under treatment) is 11%.

For `O=C1/C(=C\c2ccc(O)c(O)c2)SC(=S)N1Cc1ccccc1`, the inhibition was 73% (active).

Turning to `Cc1ccc(N(Cc2ccc(C(=O)N/N=C/c3ccc(OC4CSC4)cc3)cc2)S(C)(=O)=O)cc1C`, the inhibition was 56% (active).

For `CCOC(=O)CNC1=C([N+](=O)[O-])C(=O)CC(C)(C)C1`, the inhibition was 0%.

As to `COc1cc(-c2nc3sc4c(c3c(=O)[nH]2)CCCC4)ccc1OCc1cccc(F)c1`, the inhibition was 56% (active).

Turning to `O=C(NCc1ccco1)c1ccc(Cl)cc1`, the inhibition was 0%.

`c1ccc(NC2=Nc3cccc4cccc2c34)cc1`: the inhibition was 12%.

`CCN(CC)C(=O)c1sc(NC(=O)/C=C/C(=O)O)c(C(=O)OC)c1C`: the inhibition is 70% (active).

For the compound `COc1cc(/C=C2\SC(=S)N(NC(=O)c3ccc(O)c(OC)c3)C2=O)ccc1O`, the inhibition is 34%.

For `Nc1nonc1C(=Nc1ccccc1)NOCc1ccc(Cl)cc1Cl`, the inhibition is 32%.

As for `CC(=O)Nc1nc2c(s1)C(=O)NCCC2`, the inhibition is 5%.

As for `O=C(CN(c1cccc(Cl)c1)S(=O)(=O)c1ccccc1)N1CCN(Cc2ccccc2)CC1`, the inhibition was 14%.

Regarding `Cc1ccc(-c2ccccc2)n1-c1ccccc1C(=O)O`, the inhibition is 12%.

For the compound `N#C/C(=C/c1cn(-c2ccccc2)nc1-c1cc2ccccc2oc1=O)C(N)=O`, the inhibition is 8%.

With `Cc1ccc2oc(-c3ccc(NC(=O)c4ccc5ccccc5c4)cc3)nc2c1`, the inhibition is 52% (active).

Regarding `Cc1ccc(N2C(=O)C(=Cc3ccc(O)cc3)C(=O)N(c3ccc(C)cc3)C2=S)cc1`, the inhibition is 56% (active).

Take `O=C1c2ccccc2NC(c2ccccc2F)N1c1ccc(Cl)cc1` (stereo unspecified): the inhibition is 5%.

Turning to `Cc1cccc(NC(=O)c2cccnc2)c1`, the inhibition is 13%.

With `CCOC(=O)c1ccc(N2NC(=O)/C(=C/c3ccccc3O)C2=O)cc1`, the inhibition was 14%.

On to `C=CCc1ccc(OCCCOc2c(Cl)cccc2Cl)c(OC)c1`, for which the inhibition was 42%.

For the compound `O=C(O)c1cccc(C(=O)O)c1N(c1ccccc1)c1ccccc1`, the inhibition is 40%.

As to `C=CCN1C(=O)/C(=C\c2ccc(O)c(OCC)c2)C(=O)NC1=S`, the inhibition is 11%.

`Cc1ccc2cc(C3=C/C(=C/c4cccc(Br)c4)C(=O)O3)ccc2c1`: the inhibition was 4%.

Take `CCOC(=O)C1CCN(C(=O)COc2ccc(C)cc2C)CC1`: the inhibition was 4%.

`O=C(Nc1ccccc1NC(=O)c1ccccc1)c1ccccc1`: the inhibition was 0%.

Take `COc1ccc(C(=O)/C=C/NCC(=O)c2ccccc2)cc1`: the inhibition was 19%.

On to `Cc1ccc(N2C(=O)/C(=C/c3ccco3)C(=O)NC2=S)cc1`, for which the inhibition is 9%.

In the case of `Cc1cc(C)c(C(N)=O)c(Nc2ccccc2)n1`, the inhibition was 5%.

As to `CCc1ccc2oc(-c3ccc(C)c(NC(=O)COc4ccccc4)c3)nc2c1`, the inhibition is 44%.

As for `O=C(/C=C/c1ccccc1Cl)c1c(-c2ccccc2)c2cc(Cl)ccc2[nH]c1=O`, the inhibition was 35%.

In the case of `Cc1ccc(-c2n[nH]c(=S)n2/N=C/c2ccc(O)cc2O)cc1`, the inhibition is 8%.

Consider `Cc1cc(/C=C2\C(=O)NC(=S)N(c3cccc(Cl)c3)C2=O)c(C)n1-c1ccc(Cl)cc1`, for which the inhibition is 40%.

Take `O=C(Cn1cc(/C=C2/C(=O)NC(=S)N(c3cccc(Cl)c3)C2=O)c2ccccc21)Nc1ccccc1`: the inhibition was 55% (active).

For the compound `Cc1ccc2cccc(OS(=O)(=O)c3ccc(Cl)cc3C)c2n1`, the inhibition was 43%.

As to `O=C(/C=C/c1ccc(-c2cc(Cl)ccc2Cl)o1)c1ccc(F)cc1`, the inhibition is 52% (active).

For the compound `CCOc1ccc(NC(=O)c2ccc(-c3ccc([N+](=O)[O-])cc3OC)o2)cc1`, the inhibition was 36%.

Take `O=C(NC(=S)Nc1cccc(-c2nc3cc(Cl)cc(Cl)c3o2)c1)c1ccccc1Cl`: the inhibition was 19%.

`COc1ccc(C(=O)NC(=S)Nc2ccc3oc(-c4cccc(F)c4)nc3c2)cc1[N+](=O)[O-]`: the inhibition is 41%.

`CSc1nc(SC)c2c3c(sc2n1)CN(C)CC3`: the inhibition was 0%.

For the compound `O=C(NC(=S)Nc1cc(Cl)c(Cl)cc1Cl)c1ccc(Cl)cc1`, the inhibition was 54% (active).

Regarding `NC(=S)N=Nc1c(O)[nH]c2ccc(F)cc12`, the inhibition is 9%.

As for `Cc1ccc(/C=C2/SC(=S)N(CCC(=O)Nc3ccc([N+](=O)[O-])cc3)C2=O)cc1`, the inhibition was 10%.

Turning to `Cc1cccc(N2C(=O)/C(=C/c3cccn3-c3ccccc3)C(=O)NC2=S)c1C`, the inhibition is 30%.

As to `Cc1cc(C)cc(OCCNC(=O)c2ccccc2C)c1`, the inhibition was 5%.

For `O=c1[nH]c(-c2cccc(O)c2)nc2sc3c(c12)CCCC3`, the inhibition was 22%.

`Cc1ccccc1C(=O)NC(=S)Nc1cc(-c2nc3ccccc3o2)ccc1Cl`: the inhibition was 53% (active).

In the case of `C=CCN1C(=O)/C(=C\c2ccc(-c3ccc([N+](=O)[O-])cc3)o2)C(=O)NC1=S`, the inhibition is 10%.

On to `CCOC(=O)C1=C(C)N=c2s/c(=C\c3cc(Br)c(OC)c(OC)c3)c(=O)n2C1c1ccc(OC)c(OC)c1` (stereo unspecified), for which the inhibition was 18%.

As for `CCCCn1c(O)c(/C=C2\C=Nc3ccccc32)c(=O)[nH]c1=O`, the inhibition is 25%.

Consider `O=C(/C=C/c1ccccc1)C1=C(O)C(=O)N(c2ccccc2)C1c1cccc([N+](=O)[O-])c1` (stereo unspecified), for which the inhibition was 10%.

Regarding `CC(=O)Oc1ccc(/C=C(/NC(=O)c2ccccc2)C(=O)NCCO)cc1`, the inhibition is 7%.

Turning to `O=C(NC(=S)Nc1ccc2oc(-c3ccccc3)nc2c1)c1ccccc1Cl`, the inhibition is 7%.

With `CC(C)=NNC(=O)Sc1cc(O)c(Cl)cc1O`, the inhibition is 66% (active).

On to `CCOc1ccccc1OCCOCCOc1c(C)cc(C)cc1Cl`, for which the inhibition is 33%.

Take `O=C(NC(=S)Nc1cc([N+](=O)[O-])ccc1Cl)c1cccc2ccccc12`: the inhibition was 51% (active).

As to `COc1ccc2nc(-c3ccccc3)c(-c3ccccc3)nc2c1`, the inhibition was 6%.

On to `COc1cc(C(=S)N2CCOCC2)cc(I)c1O`, for which the inhibition was 45%.

On to `O=C(O)c1ccc(C(=O)Nc2ccccc2Br)c(C(=O)O)c1`, for which the inhibition is 54% (active).

Regarding `CC(=O)Oc1ccc(-c2cccc(C(=O)OC(C)C)c2)cc1`, the inhibition was 9%.

For `Cc1cc(NS(=O)(=O)c2ccc(NC(=O)c3cc(Cl)cc(Cl)c3)cc2)no1`, the inhibition was 0%.

Regarding `Cc1ccc(-c2cc(=O)c3cc(Cl)ccc3o2)cc1`, the inhibition was 5%.

Take `O=C(O)COc1ccc(N2C(=O)C=CC2=O)cc1`: the inhibition was 35%.

On to `CCOC(=O)C(=CNc1ccc(F)c(F)c1F)C(=O)OCC`, for which the inhibition was 10%.

Take `S=C(NCCc1ccccn1)Nc1ccc(Cl)cc1Cl`: the inhibition is 50% (active).

Take `Cc1ccc(OCCCNC(C)(C)C)c(C)c1`: the inhibition was 10%.

As for `COc1ccc(S(=O)(=O)Oc2cccc(/C=C3\SC(=S)NC3=O)c2)cc1`, the inhibition is 20%.

Regarding `CCNC(=O)C(=O)Nc1ccccc1C`, the inhibition is 5%.

With `COc1cc(C(=O)N/C(=C/c2cccc([N+](=O)[O-])c2)C(=O)Nc2ccc(C)cc2)cc(OC)c1OC`, the inhibition was 7%.

As for `CCOc1ccc(C(=O)NC(=S)Nc2ccc(Br)cn2)cc1Cl`, the inhibition is 56% (active).

Take `Cc1ccc(C)n1-c1cc(C(=O)O)cc(C(=O)O)c1`: the inhibition is 2%.

Regarding `OC(COc1ccccc1Cl)Cn1cnc2ccccc21` (stereo unspecified), the inhibition was 5%.

As to `CCOC(=O)C1=C(O)/C(=C/c2ccc(O)c(OCC)c2)SC1=Nc1ccccc1`, the inhibition was 20%.

As to `COC(=O)c1c(NC(=O)Cc2ccccc2)sc(C)c1C`, the inhibition is 24%.

As for `Cc1ccc(C(=O)NC(=S)Nc2ccc(Cl)c(-c3nc4ccc(C)cc4o3)c2)cc1`, the inhibition was 15%.

Regarding `O=C(Nc1ccc(NC(=O)c2ccc(Cl)cc2Cl)c(Cl)c1)c1ccccc1`, the inhibition is 3%.

As to `O=C1c2ccccc2C(=O)N1c1ccc(-c2nc3ccccc3[nH]2)cc1`, the inhibition is 0%.

In the case of `COc1ccc(C2/C(=C(/O)c3ccccc3)C(=O)C(=O)N2c2ccc(C)cc2)cc1` (stereo unspecified), the inhibition was 7%.

For `CCCC1CCC(c2ccc(OCC)cc2)=CC1=O` (stereo unspecified), the inhibition was 8%.

For `CS(=O)(=O)N(CC(=O)Nc1cccc2ccccc12)c1cccc(Cl)c1`, the inhibition was 10%.

In the case of `Cc1ccc(C(=O)OCC(=O)c2ccc(Br)cc2)cc1[N+](=O)[O-]`, the inhibition was 0%.

Regarding `CC(C)C(=O)NC(c1ccc(N(C)C)cc1)c1ccc2cccnc2c1O` (stereo unspecified), the inhibition is 7%.

As to `COc1ccc(Cl)cc1/C=C1\C(=O)NC(=S)N(c2cccc(Cl)c2Cl)C1=O`, the inhibition is 8%.

With `O=C(O)c1cc(-c2ccc(C=C3C(=O)c4ccccc4C3=O)o2)ccc1O`, the inhibition is 11%.

For `O=C(Cn1c(NCCO)nc2ccccc21)c1cccc(Br)c1`, the inhibition was 3%.

`Cc1nonc1-c1cn2cc(Cl)ccc2n1`: the inhibition was 8%.

For `O=C(O)c1ccc(-c2ccc(/C=C3/SC(=O)N(c4ccccc4)C3=O)o2)cc1`, the inhibition is 15%.

For `COc1cc(OC)c(OC)cc1CN1CCN(Cc2ccccn2)CC1`, the inhibition was 5%.

`COc1ccc(/C=C\C(=O)c2c(-c3ccccc3)c3cc(C)ccc3[nH]c2=O)cc1`: the inhibition was 7%.

On to `O=C(CSc1n[nH]c(-c2ccncc2)n1)c1ccc(O)cc1O`, for which the inhibition is 15%.

Consider `COc1cc(/C=C2\SC(=S)NC2=O)cc(Br)c1OC(=O)c1ccccc1`, for which the inhibition is 58% (active).

On to `COc1ccc(Cl)cc1C(=O)Nc1cccc(C)n1`, for which the inhibition is 0%.

`COc1cc(/C=C2\SC(=S)N(NC(=O)c3ccccc3Br)C2=O)ccc1O`: the inhibition is 18%.

Consider `COc1ccc(-c2csc(/C(C#N)=C\Nc3cccc(C)c3C)n2)cc1OC`, for which the inhibition was 17%.

As for `COc1ccc(NC(=O)/C=C/c2ccc(C)o2)cc1`, the inhibition was 21%.

On to `O=C(NC(=S)Nc1ccc(-c2nc3ccccc3s2)cc1)c1ccc([N+](=O)[O-])cc1`, for which the inhibition is 38%.

`O=C1N=C(N2CCN(c3ccccc3)CC2)S/C1=C\c1ccc(OCc2ccccc2)cc1`: the inhibition was 1%.

With `CCc1ccccc1N1C(=O)NC(=O)/C(=C\c2ccc(N3CCCCC3)o2)C1=O`, the inhibition is 9%.

Consider `CCOc1cc(C(=O)Nc2ccc3c(c2)C(=O)c2ccccc2C3=O)cc(OCC)c1OCC`, for which the inhibition was 0%.

Turning to `O=C1NC(=O)N(Cc2ccco2)C(=O)/C1=C\c1cn(Cc2cccc(F)c2)c2ccccc12`, the inhibition was 57% (active).

In the case of `O=C(Nc1ccc2oc(-c3ccccc3)nc2c1)c1ccc2ccccc2c1`, the inhibition was 19%.

Regarding `COc1cccc(OCCOc2c(Cl)cc(/C=C3/SC(=S)NC3=O)cc2OC)c1`, the inhibition was 23%.

As to `COc1cc(/C=N/N2C(=O)C3C4C=CC(C4)C3C2=O)cc(I)c1O` (stereo unspecified), the inhibition was 56% (active).

For `Nc1nc(CN2C(=O)c3ccccc3C2=O)cs1`, the inhibition is 2%.

With `O=C1c2ccc3c4c(ccc(c24)C(=O)N1/N=C/c1ccco1)CC3`, the inhibition was 3%.

As for `NC(=O)c1c(N)sc2c1CCCCCC2`, the inhibition was 20%.

Regarding `O=C(Nc1ccc(-c2cc3ccccc3oc2=O)cc1)c1cccc(F)c1`, the inhibition is 58% (active).
